ST2 IL33 inh: IL1RL1 inhibition. Q01638. AlphaLISA ST2-Fc/biotin-IL-33 interaction, 1 h. inhibition, % for hits at 17 µM. 2.3% of 78,000 active. AID 1259354; in the data active means inhibition above about 30%
Target sequence (Q01638 whole entry, looked up): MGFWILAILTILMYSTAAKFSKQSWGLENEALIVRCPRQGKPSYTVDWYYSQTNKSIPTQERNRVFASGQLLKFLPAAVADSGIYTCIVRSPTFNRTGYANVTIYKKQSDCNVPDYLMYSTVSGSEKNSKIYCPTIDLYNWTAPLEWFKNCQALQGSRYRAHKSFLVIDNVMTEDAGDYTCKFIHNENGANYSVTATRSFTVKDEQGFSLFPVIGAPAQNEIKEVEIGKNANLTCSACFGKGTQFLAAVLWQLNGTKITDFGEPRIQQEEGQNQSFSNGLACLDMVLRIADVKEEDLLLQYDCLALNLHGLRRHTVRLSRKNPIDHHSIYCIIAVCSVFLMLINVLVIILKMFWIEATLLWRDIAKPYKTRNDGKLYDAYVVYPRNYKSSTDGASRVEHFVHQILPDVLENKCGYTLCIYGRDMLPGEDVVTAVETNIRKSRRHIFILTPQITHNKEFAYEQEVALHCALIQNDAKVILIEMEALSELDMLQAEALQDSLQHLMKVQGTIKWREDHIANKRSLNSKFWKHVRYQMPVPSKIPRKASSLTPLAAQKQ
Large screens that a line does not name were inactive. Many of the other results were omitted from the sample, so hits are more common in it than they were.

Cc1ccc(-c2ccc(C=C3C(=O)OC(C)(C(C)(C)C)OC3=O)o2)cc1[N+](=O)[O-] (stereo not given)	none
CCN(CC)c1ccc(C(=O)Nc2ccc(-c3nc4ccccc4[nH]3)cc2)cc1	none
Cn1c(C(=O)N2CCCn3cncc3C2)cc2c(Cl)cccc21	none
O=C(COc1ccc([N+](=O)[O-])cc1)NCc1ccco1	none
COc1ccccc1NC(=O)CSC1=NN2CCCC(=O)N=C2S1	none
COc1cccc(NC(=O)/C(C#N)=C\c2cn(Cc3ccc(F)cc3)c3ccccc23)c1	none
CC(C)(C)c1ccc(-c2cc(C[C@H]3CNCC[C@H]3CC(=O)NCc3ccccc3)no2)cc1	none
CCOc1ccc2oc(-c3ccccc3)c(C(=O)O)c2c1	none
COc1cccc(/C=C2/SC(=Nc3ccccc3)NC2=O)c1OC	none
O=C(NCc1ccccc1)N1Cc2[nH]cnc2C[C@H]1c1nc(-c2ccc3c(c2)OCO3)no1	none
COc1cc2c(cc1OC)CN(Cc1ccc(OCc3ccccc3)c(OC)c1)CC2	none
Nc1nc(N)nc(-c2ccc(Oc3ccccc3)cc2)n1	none
N#C/C(=C\c1ccccc1[N+](=O)[O-])c1nc(-c2ccc(Cl)cc2)cs1	ST2 IL33 inh 31.0%
O=C(OC[C@H]1O[C@@H](OC(=O)c2cc(O)c(O)c(O)c2)[C@H](OC(=O)c2cc(O)c(O)c(O)c2)[C@@H](OC(=O)c2cc(O)c(O)c(O)c2)[C@@H]1O)c1cc(O)c(O)c(O)c1	none
NC1=NCCN1c1ccccc1	none
COc1ccc(-c2noc([C@@H]3C[C@@H](O)CN3Cc3ccncc3)n2)cc1	ST2 IL33 inh 36%
COc1ccc(C2=Cc3cc(OC)c(OC)cc3/C(=C/c3ccc(OC)c(OC)c3)O2)cc1	none
O=[N+]([O-])c1ccc(N2CCN(c3ccccc3)CC2)c2ncccc12	ST2 IL33 inh 32.0%
Fc1ccccc1CCn1ccnc1-c1cccnc1	none
O=C(Cc1c(C(=O)O)[nH]c2ccccc12)Nc1ccc(F)c(Cl)c1	none
COc1cc(/C=C2\N=C(SC)SC2=O)cc(OC)c1OC	ST2 IL33 inh 30%
O=C(NCCCc1ccccc1)C1CC12CCN(C(=O)c1cccc(-c3ccccc3F)c1)CC2 (stereo not given)	none
O=C(Nc1ccc(Cc2ccncc2)cc1)c1ccc([N+](=O)[O-])cc1Cl	none
CCc1ccc(C2NC(=O)NC(C)=C2C(=O)OCC2CCCO2)cc1 (stereo not given)	none
O=C1c2cccc([N+](=O)[O-])c2C(=O)N1c1nc(-c2ccccc2)cs1	none
CC1CCc2cc(F)ccc2N1S(C)(=O)=O (stereo not given)	none
O[C@@H]1C[C@@H](c2nc(-c3ccc(F)cc3)no2)N(Cc2ccc(OC(F)(F)F)cc2)C1	ST2 IL33 inh 53%
Cc1ccc(Cn2c(CNS(=O)(=O)c3ccc(F)cc3)nc3cccnc32)cc1	none
C=CCOc1ccc(Cl)cc1/C=C(\C#N)c1nc2ccccc2[nH]1	none
O=[N+]([O-])c1cc(C=Nc2ccc(Br)cc2)ccc1Br	none
Nc1ccc(-c2ccc(F)cc2Cl)cn1	ST2 IL33 inh 35%
O=C(CN1C(=O)C2CCCCN2C(=O)c2ccccc21)NCc1ccc2c(c1)OCO2 (stereo not given)	none
Cc1cccc(C2=N/C(=C\c3ccco3)C(=O)O2)c1	ST2 IL33 inh 47%
O=C(NCCSc1c[nH]c2ccccc12)c1cc(Cl)ccc1Cl	none
CCC1Oc2ccccc2N(CC(=O)NCCCN2CCOCC2)C1=O (stereo not given)	none
Cc1ccc(NC(=O)C2CCCCC2)cc1OCc1cc(=O)n2cccc(C)c2n1	none
COCC(=O)N[C@H]1CCN2C(=O)c3cc(-c4cccc(C)c4C)ccc3NC(=O)[C@@H]2C1	none
CCc1nnsc1C(=O)N[C@H]1C[C@@H](C(=O)OC)N(C)C1	none
CCCCCC1CC(O)CC(=O)O1 (stereo not given)	none
CCN1CCN(c2nc3c(c(=O)n(C)c(=O)n3C)n2CCSc2nc3ccccc3o2)CC1	none
CN1CCN(Cc2cc(O)ccc2[N+](=O)[O-])CC1	none
O=c1[nH]nc(CN2CCCCC2)n1Cc1ccccc1	none
Cc1nn(-c2ccc(F)cc2)c(C)c1Cn1ccnc1-c1ccc(CO)o1	none
N#Cc1ccccc1NC(=O)c1ccc(F)cc1	none
Cn1cc(SCc2ccc(F)cc2)c2ccccc21	none
O=C(CN1C(=O)/C(=C\c2cccc(Cl)c2)Sc2ccccc21)NCCN1CCCCCC1	ST2 IL33 inh 43%
CC1(c2ccccc2)CC(C)(C)N2C(=O)C(=O)c3cccc1c32 (stereo not given)	ST2 IL33 inh 33%
CC(=O)Nc1cccc(S(=O)(=O)N2CCC(N3CCCC3=O)CC2)c1	none
CN1C[C@@H](NC(=O)c2ccccn2)C[C@H]1c1nc(-c2ccccn2)no1	none
CCOc1ccc(CNc2ccc3c(c2)ncn3C(C)(C)C)cc1	none
Cc1cc2oc(=O)cc(C)c2cc1NC(=O)c1ccc[nH]1	none
O=C(NCc1ccco1)c1ccc2nc3ccsc3c(=O)n2c1	none
N#CC1=C(N)SC(N)=C(C#N)C1c1ccco1	none

Compound activity deposited in PubChem by Paczesny and Yang Labs, IUPUI and University of Michigan.
